Compound activity from PubChem.
An excerpt weighted towards active compounds, which were near 2.9% of everything screened.
Exocytosis inh: LAMP-1 surface exposure blockers, TALL-104 cells – cell-based, flow cytometry, MLPCN library, primary screen; AID 651702, 2012; TALL-104 LAMP-1 surface exposure; cells stimulated with thapsigargin and PMA; inhibition, % at 10 µM; 0.66% of 360,000 active;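 active = inhibition above about 55%, limit read from the data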
NadD block: inhibitors of S. aureus NadD, primary screen, biochemical, colorimetric, uHTS; purified NadD enzyme, colorimetric absorbance read-out; inhibition, % at 20 µM; 0.78% of 360,000 active; AID 602399, 2012; in the data active = inhibition above about 26%
GRK2 aptamer HTS: compounds blocking aptamer binding on GRK2 – biochemical, human GRK2, bead flow cytometry, HTS, primary screen; Beta-adrenergic receptor kinase 1 (Homo sapiens), P25098; FAM-aptamer displacement from GRK2; inhibition of aptamer binding, % at 10 µM; 0.59% of 330,000 active; AID 488847, 2010;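 active = inhibition of aptamer binding above 40%, roughly 3 SD of noise, on plates passing a quality check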;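 note: median bead fluorescence of bound FAM aptamer so fluorescent compounds give negative values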
Beta2AR agonist: beta2AR agonists driving receptor internalization, primary screen, cell-based, FAP fluorogen, flow cytometry. 0.43% of 340,000 active. Beta-2 adrenergic receptor (Homo sapiens), P07550. Am2.2-beta2AR cells. AID 504454, 2011. response, % (concentration not given with the values);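 active = response above a set limit, near 3 SD of response in nonfluorescent compounds, cut at about 42% in these data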
PP1 counter: PP1-alpha phosphatase inhibitors, primary screen, counter-screen for PP5 inhibitor project, biochemical, fluorescence, OMFP substrate, single point; purified PP1alpha; inhibition, % at 6.7 µM; 0.9% of 320,000 active; AID 2235, 2010;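 active = inhibition above the mean inhibition of all tested compounds plus 3 SD, computed separately for each screening campaign, cut at about 15% in these data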
PP1 inh confirm: PP1 phosphatase inhibitors, confirmation, biochemical, fluorescence, OMFP substrate, triplicate; shares compounds with PP1 counter; purified PP1alpha; inhibition, % at 6.7 µM; 52% of 1,900 active; AID 2358, 2010;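 active = mean PP1 inhibition above a set limit taken from the earlier primary screen, cut at about 15% in these data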
PP5 inh counter: PP5 phosphatase inhibition by PP1 hits, confirmation, counter-screen for PP1 inhibitor project, biochemical, fluorescence, triplicate | shares compounds with PP1 counter | AID 2360, 2010 | inhibition, % at 6.7 µM | purified PP5c, OMFP fluorescence | 4% of 1,900 active;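 active = mean PP5 inhibition over triplicate wells above about 9.5% taken from the earlier PP1 screen, limit read from the data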
Target sequence (P53041 whole entry, looked up): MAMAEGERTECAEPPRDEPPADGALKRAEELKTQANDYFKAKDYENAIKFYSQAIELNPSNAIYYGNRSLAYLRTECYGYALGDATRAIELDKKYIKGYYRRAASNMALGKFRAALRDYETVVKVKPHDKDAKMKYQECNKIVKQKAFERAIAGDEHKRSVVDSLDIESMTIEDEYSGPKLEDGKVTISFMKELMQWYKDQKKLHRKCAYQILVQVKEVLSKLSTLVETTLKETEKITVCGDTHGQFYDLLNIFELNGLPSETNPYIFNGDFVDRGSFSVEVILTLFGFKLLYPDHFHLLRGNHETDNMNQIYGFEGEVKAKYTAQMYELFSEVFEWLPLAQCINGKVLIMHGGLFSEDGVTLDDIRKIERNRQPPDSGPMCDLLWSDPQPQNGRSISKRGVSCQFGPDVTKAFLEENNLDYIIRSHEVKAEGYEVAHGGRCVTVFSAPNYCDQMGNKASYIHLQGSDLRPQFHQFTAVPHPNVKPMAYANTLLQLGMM
An asterisk follows results filed as active; ? = inconclusive; nt = not tested or not shown.

SMILES	Exocytosis inh	NadD block	GRK2 aptamer HTS	Beta2AR agonist	PP1 counter	PP1 inh confirm	PP5 inh counter
CCCNS(=O)(=O)/C=C/c1ccccc1	0	-10	0	-3	1	nt	nt
O=C(NC1CCCCC1)C(c1ccncc1)N(Cc1ccc(F)cc1)C(=O)c1ccccn1 (configuration not stated)	-2	-3	0	-8	0	nt	nt
COc1ccccc1CNc1nc(NC(C)C)nc2ccsc12	-13	3	nt	nt	nt	nt	nt
COc1ccc(C(=O)N[C@H](C(=O)NC2CCCCC2)C(C)C)cc1	7	1	0	-1	nt	nt	nt
CCCSc1cc(N2CCOCC2)nc(-c2ccccc2Cl)n1	-6	3	2	-5	2	nt	nt
COc1ccc2nc(NC(=O)c3cccc(-c4cc5ccccc5oc4=O)c3)sc2c1	18	25	0	15	23*	26*	-3
CCN(CC(=O)Nc1c(F)cccc1F)C(=O)CCc1nc2sc3c(c2c(=O)[nH]1)CCCC3	5	7	3	4	2	nt	nt
CC(C)=CCc1c(O)cc2oc3c(CC=C(C)C)c(O)c(O)c(CC=C(C)C)c3c(=O)c2c1O	4	6	0	21	39*	33*	0
CCCNC(=O)c1ccccc1NC(=O)Nc1ccccc1C	0	-4	0	-2	4	nt	nt
N#Cc1ccccc1NC(=O)CSc1nnc(-c2ccncc2)o1	0	-5	2	-11	33*	-2	-2
CCOC(=O)COn1c(-n2nc(C)cc2C)nc2ccccc2c1=O	?	-2	0	-5	-3	nt	nt
COc1cccc(N2CC(C(=O)Nc3c(C(N)=O)oc4ccccc34)CC2=O)c1 (configuration not stated)	-2	-3	1	7	-4	nt	nt
CN1CCN(C(c2ccc(Br)cc2)c2cc(Cl)c3cccnc3c2O)CC1 (configuration not stated)	54	25	0	38	24*	3	-1
O=C(Nc1ccc(N2CCOCC2)c(S(=O)(=O)Nc2ccccc2Cl)c1)c1ccccc1	-1	23	0	12	-3	nt	nt
Clc1cccc(N2CCN(CCCN3CCN(c4ccccc4)CC3)CC2)c1	19	-4	nt	-9	nt	nt	nt
O=C(CSc1nc2c([nH]c3ccccc32)c(=O)n1-c1cccc(Cl)c1)N1CCOCC1	-1	2	0	6	22*	25*	-2
CCOC(=O)C1(Cc2cccc(OC)c2)CCN(C/C=C/c2ccc(OC)cc2)CC1	23	-2	2	-11	-2	nt	nt
Cc1ccc(S(=O)(=O)N2CCC(=O)N([C@H](COC(=O)Nc3ccccc3)Cc3ccccc3)CC2)cc1	-8	-4	nt	nt	nt	nt	nt
Cc1ccc(NC(=O)CSc2nc(O)cc(=O)n2-c2ccc(C)cc2)cc1	1	12	0	-8	25*	1	-1
CS(=O)(=O)c1ncc(Cl)c(C(=O)Nc2ccc(OC(F)F)cc2)n1	7	-1	1	-147	-4	nt	nt
CC(C)C[C@H]1CN([C@@H](CC(C)C)CN2CCCC2CN2C(=S)NC[C@@H]2Cc2ccc(O)cc2)C(=S)N1CC1CCCCC1 (some centres not stated)	22	29	nt	-7	nt	nt	nt
COc1ccc(C2CC(c3ccccc3)=NN2C(=O)COC(=O)c2cc(S(=O)(=O)N3CCOCC3)ccc2Cl)cc1 (configuration not stated)	-4	8	1	-2	20*	9	-2
Cc1c(OCC(=O)NCc2ccccn2)ccc2c3c(c(=O)oc12)CCCC3	-2	8	1	1	-3	nt	nt
COc1cc(/C=C2\SC(=O)N(CC(=O)Nc3ccc(C)cc3)C2=O)cc(Cl)c1OCC(=O)O	-10	25	9	-1	43*	46*	-5
Nc1nc(-c2ccccn2)nc(N)c1Cc1c(F)cccc1Cl	1	-4	0	-10	27*	47*	-2
SMILES	Exocytosis inh	NadD block	GRK2 aptamer HTS	Beta2AR agonist	PP1 counter	PP1 inh confirm	PP5 inh counter
CC12CCC3C(=CCc4cc(O)ccc43)C1CC(=NO)C2O (configuration not stated)	6	-3	nt	-4	nt	nt	nt
CCCCC(=O)NC(c1ccc(Cl)cc1)c1ccc2cccnc2c1O (configuration not stated)	11	4	0	-1	32*	21*	-5
COc1ccc(CNC(=O)c2ccc(CNc3c(NC4CCCCC4)c(=O)c3=O)cc2)cc1	-6	-4	0	13	25*	14	-4
Cc1ccc(C(=O)OCC(=O)c2ccc(S(=O)(=O)N3CCCCC3)cc2)o1	2	-2	5	7	66*	0	-2
CCN(CC)c1ccc(-c2nn3c(-c4n[nH]c5c4CCC5)nnc3s2)cc1	24	54*	0	-5	22*	31*	1
Cc1ccc(Cn2c(C(CO)Nc3nc(-c4ccc(F)cc4)cs3)nc3ccccc32)cc1 (configuration not stated)	10	22	nt	-7	4	nt	nt
CCOC(=O)c1c(-c2ccccc2)oc2ccc(OC(C)C(=O)O)cc12 (configuration not stated)	-5	-3	0	11	-5	nt	nt
Cc1cc2oc3ccc(NCCCn4ccnc4)cc3c(=O)c2cc1C	-1	28	1	-10	25*	5	-2
CN(CCc1ccccc1)C(=O)c1ccc(NC(=O)Cc2ccc(NC(=O)C3CCCN(S(=O)(=O)c4cccc([N+](=O)[O-])c4)C3)cc2)cc1 (configuration not stated)	-3	21	nt	-2	nt	nt	nt
Nc1ccc(C(=O)Nc2ccc(Nc3ccncc3)cc2)cc1	5	-2	0	-12	-3	nt	nt
COC(=O)C1=C(C)NC(=S)NC1c1ccc(-c2cc(Cl)ccc2Cl)o1 (configuration not stated)	-3	10	1	1	4	nt	nt
Cn1cccc1C(=O)N1CCN(S(=O)(=O)c2ccccc2)CC1	-1	-5	0	0	50*	-2	0
CCCCN(CC)S(=O)(=O)c1ccc(C(=O)Nc2nnc(-c3cccs3)o2)cc1	nt	nt	0	nt	26*	18*	0
Cc1ccc2nc(N3C(=O)C(O)=C(C(=O)c4ccc(C)o4)C3c3cccc(O)c3)sc2c1 (configuration not stated)	5	13	4	6	25*	27*	9.7*
COc1ccc(-c2oc3ccccc3c2C#Cc2cncn2C)cc1	-9	26	0	10	18*	25*	-6
COc1ccc(C(=O)/C=C2\Sc3ccccc3N2C)cc1	0	-7	0	-8	-9	nt	nt
Cc1nc(-c2ccc(S(=O)(=O)Oc3ccc(Cl)cc3Cl)s2)cs1	4	2	0	-1	-2	nt	nt
COc1cc(/C=N/NC(=O)c2ccc(COc3cc(C)ccc3C(C)C)cc2)cc(OC)c1O	4	29	0	-6	9	nt	nt
COc1ccc(-c2csc(NC(=O)CCN3C(=O)C4CC=CCC4C3=O)n2)cc1OC (configuration not stated)	1	-3	0	11	26*	-4	-2
CCCCC(=O)NC(c1ccc(N(CC)CC)cc1)c1ccc2cccnc2c1O (configuration not stated)	17	10	1	11	35*	24*	-5
